Measured values from PubChem BioAssay (Tox21).
Records with an inconclusive call do not appear. Activity calls are given as the source filed them. Unless noted, the call rests on the fitted dose curve; in most records, active means well fitted curve in the direction sought with a large enough effect in the repeat runs; inconclusive means weak or mixed curves; inactive means no such curve, though single readings can be large; an effect the other way counts as inactive or inconclusive.

Columns and labels:
[1] = qHTS assay for small molecules that induce genotoxicity in human embryonic kidney cells expressing luciferase-tagged ATAD5 (AID 651632); further: nearly all actives have a fitted effect of over 15% in size
Summary of the method: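 Quantitative HTS in HEK293T expressing luciferase-tagged ATAD5, whose levels rise upon DNA damage. Exposure ran 16 hr at 37C and 5% CO2, with luminescence read 30 min after Amplite addition at room temperature.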

[2] = qHTS assay for small molecule agonists of the p53 signaling pathway - cell viability (AID 651633; calls by dose curve;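 further: p53RE-bla HCT reporter cells with a stable beta-lactamase p53 reporter; series mostly up to about 83 µM; nearly all actives have a fitted effect of over 30% in size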)
Summary of the method: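 Viability counter-read: CellTiter-Glo luminescence (30 min, room temperature) in the same p53RE-bla plates. These plates had been exposed to compounds for 16 h at 37 C.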

[3] = qHTS assay for small molecule disruptors of the mitochondrial membrane potential - cell viability (AID 720634; calls by dose curve;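 further: human HepG2 liver cancer cells; series mostly up to about 83 µM; nearly all actives have a fitted effect of over 20% in size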)
Summary of the method: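 ATP-based luminescent viability readout (CellTiter-Glo, 30 min, room temperature) in HepG2 cells multiplexed with the m-MPI membrane potential dye; compound exposure lasted 1 hr at 37 C.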

[4] = qHTS assay for small molecule disruptors of the mitochondrial membrane potential (AID 720635); further: potency means the concentration at half of the fitted maximal effect
Summary of the method: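 Mitochondrial membrane potential tracked with Mito-MPS dye, red aggregates (ex 540/em 590 nm) against green monomers (ex 490/em 535 nm). Compound treatment 1 hr at 37C, dye 30 min in HepG2.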

[5] = qHTS assay to test for compound auto fluorescence at 590 nm (red) in HepG2 cells (AID 720674)
Summary of the method: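 We screened compounds on adherent HepG2 cells, incubating them for an hour at 37 C in 5% CO2 before reading emission at 590 nm under 540 nm excitation; values reflect equivalence to Rose Bengal sodium fluorescence.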

[6] = qHTS assay to test for compound auto fluorescence at 535 nm (green) in HepG2 cells (AID 720675)
[7] = qHTS assay to test for compound auto fluorescence at 590 nm (red) in HEK293 cells (AID 720679)
Summary of the method: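 We plated HEK293 cells in 10% dialyzed FBS medium, let them adhere for 4-5 hr, then added 23 nL compound. Overnight at 37C and 5% CO2 preceded fluorescence measurement at 540/590nm.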

[8] = qHTS assay to test for compound auto fluorescence at 535 nm (green) in HEK293 cells (AID 720680)
[9] = qHTS assay to test for compound auto fluorescence at 460 nm (blue) in HEK293 cell free culture (AID 720681)
Summary of the method: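 Blue fluorescence (Ex 405/Em 460 nm, triamterene-equivalent) was read immediately after pin transfer of compound or DMSO into medium (DMEM, 10% FBS) without cells.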

[10] = qHTS assay to test for compound auto fluorescence at 535 nm (green) in HEK293 cell free culture (AID 720682)
Summary of the method: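 Green-label autofluorescence (485 nm excitation, 535 nm emission) measured on compound added to cell-free culture medium (DMEM, 10% FBS). Output is expressed relative to fluorescein.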

[11] = qHTS assay to test for compound auto fluorescence at 590 nm (red) in HEK293 cell free culture (AID 720683)
Summary of the method: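 Red-channel autofluorescence of compounds in culture medium (DMEM, 10% FBS), no cells, measured at 540/590 nm. Rose Bengal sodium is the reference fluorophore for equivalence.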

[12] = qHTS assay to test for compound auto fluorescence at 590 nm (red) in HepG2 cell free culture (AID 720684)
Summary of the method: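 Cell-free; medium MEM + 10% FBS; compound or DMSO added by pintool; read Ex 540/Em 590 nm; Rose Bengal sodium as red reference fluorophore.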

[13] = qHTS assay to test for compound auto fluorescence at 460 nm (blue) in HepG2 cell free culture (AID 720685)
Summary of the method: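 Cell-free plates of MEM plus 10% FBS received 23 nL compound or DMSO vehicle; blue-channel (405/460 nm) intensity scored against triamterene as reference fluorophore.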

[14] = biological target: Glucocorticoid receptor (Homo sapiens) (UniProt P04150); assay: qHTS assay to identify small molecule agonists of the glucocorticoid receptor (GR) signaling pathway (AID 720691; active means well fitted activation curve with a large enough effect in the signal ratio in the repeat runs, not every such curve was filed as active; the % refers to the signal ratio)
Chain of Glucocorticoid receptor (Homo sapiens) (P04150 whole entry, looked up): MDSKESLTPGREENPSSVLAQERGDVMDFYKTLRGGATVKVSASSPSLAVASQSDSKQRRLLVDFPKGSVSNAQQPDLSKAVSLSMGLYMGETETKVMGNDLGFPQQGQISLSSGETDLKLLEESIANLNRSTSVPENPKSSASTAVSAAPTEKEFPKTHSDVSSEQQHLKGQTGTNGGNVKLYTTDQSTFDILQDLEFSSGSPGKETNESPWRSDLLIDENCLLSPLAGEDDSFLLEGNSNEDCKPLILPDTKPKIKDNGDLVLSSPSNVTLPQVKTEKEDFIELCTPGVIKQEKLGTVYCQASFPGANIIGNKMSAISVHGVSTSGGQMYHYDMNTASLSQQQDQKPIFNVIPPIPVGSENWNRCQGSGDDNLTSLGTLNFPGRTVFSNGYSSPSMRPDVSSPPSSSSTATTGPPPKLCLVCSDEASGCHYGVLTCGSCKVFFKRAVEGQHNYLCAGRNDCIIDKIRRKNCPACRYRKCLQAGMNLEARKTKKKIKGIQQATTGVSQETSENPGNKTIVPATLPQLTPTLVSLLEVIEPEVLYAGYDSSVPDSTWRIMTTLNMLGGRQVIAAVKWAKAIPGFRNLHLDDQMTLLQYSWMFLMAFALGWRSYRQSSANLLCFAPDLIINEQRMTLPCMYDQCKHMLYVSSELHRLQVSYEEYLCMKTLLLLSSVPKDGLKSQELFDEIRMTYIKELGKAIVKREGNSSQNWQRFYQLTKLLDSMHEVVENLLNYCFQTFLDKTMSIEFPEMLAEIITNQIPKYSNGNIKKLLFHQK
Summary of the method: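 Cells: GR-bla HeLa, endogenous GR with stably integrated GRE-beta-lactamase reporter. Treatment 18 h, 37 C, compounds delivered in DMSO. Detection via LiveBLAzer B/G FRET substrate, 2 h RT, fluorescence intensity.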

[15] = biological target: Glucocorticoid receptor (Homo sapiens) (UniProt P04150); assay: qHTS assay to identify small molecule antagonists of the glucocorticoid receptor (GR) signaling pathway (AID 720692; active means well fitted inhibition curve with a large enough effect in the signal ratio in the repeat runs, not every such curve was filed as active; the % refers to the signal ratio; further: potency means the concentration at half of the fitted maximal effect)
Summary of the method: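 Quantitative HTS in antagonist format: HeLa cells expressing endogenous GR and a stably integrated GRE-bla reporter, stimulated with 5 nM dexamethasone (final) alongside test compounds for 18 h.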

[16] = qHTS assay for small molecules that induce genotoxicity in human embryonic kidney cells expressing luciferase-tagged ATAD5 - cell viability (AID 651634; calls by dose curve; further: nearly all actives have a fitted effect of over 25% in size)
Summary of the method: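 After 15.5 hr incubation with compound at 37C, 5% CO2, HEK293T ATAD5-luciferase cells received CellTiter-Fluor reagent; fluorescence intensity was quantified following 30 min at 37C.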

[17] = qHTS assay to test for compound auto fluorescence at 460 nm (blue) in HEK293 cells (AID 720678)
Summary of the method: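 Triamterene serves as the blue fluorophore standard. Compound signal at 405/460 nm is read in HEK293 wells (2,000 cells, 10% dialyzed FBS) after overnight treatment at 37C.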

[18] = qHTS assay to test for compound auto fluorescence at 535 nm (green) in HepG2 cell free culture (AID 720686)
[19] = qHTS assay to test for compound auto fluorescence at 460 nm (blue) in HepG2 cells (AID 720687)
Summary of the method: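 Blue-channel autofluorescence (Ex/Em 405/460 nm, triamterene-equivalent) was measured after 1 hr compound exposure at 37 C, 5% CO2. Cells were HepG2, plated overnight at 37 C in MEM plus 10% FBS.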
On the % scale 0 is the no-effect control and ±100 the full control effect.

C=CCCC(=O)O
inactive: Potency [1] | Potency [2] | outcome [3] | Potency [4] | outcome [5] | outcome [6] | outcome [7] | outcome [8] | outcome [9] | outcome [10] | outcome [11] | outcome [12] | outcome [13] | Potency [14] | Potency [15]

C[C@H]1[C@H](NC(=O)/C(=N/OC(C)(C)C(=O)O)c2csc(N)n2)C(=O)N1S(=O)(=O)O (stereo in doubt)
inactive: Potency [2] | Potency [16] | outcome [3] | Potency [4] | fluorescence, relative to Rose Bengal [5] -0.264% [at 18.6 µM] | fluorescence, % of fluorescein control [6] -0.201% [at 18.6 µM] | fluorescence, % of triamterene [17] 0.218% [at 18.6 µM] | fluorescence, % of fluorescent control [7] 0.181% [at 18.6 µM] | fluorescence, % of fluorescent control [9] 0.0562% [at 18.6 µM] | activity change [10] 0.008% [at 18.6 µM] | fluorescence, % of fluorescent control [11] 0.271% [at 18.6 µM] | fluorescence, % of Rose Bengal [12] 0.467% [at 18.6 µM] | fluorescence, % of fluorescent control [13] 0.104% [at 18.6 µM] | Potency [14] | Potency [15]

CC1=C(C/C=C(\C)CCC[C@H](C)CCC[C@H](C)CCCC(C)C)C(=O)c2ccccc2C1=O
inactive: Potency [1] | Potency [2] | Potency [16] | outcome [3] | outcome [5] | outcome [17] | outcome [7] | outcome [8] | outcome [9] | outcome [10] | outcome [11] | outcome [12] | outcome [13] | outcome [18] | outcome [19] | Potency [14] | Potency [15]

CCN(Cc1ccccc1)c1ccccc1
inactive: Potency [1] | Potency [2] | Potency [16] | outcome [3] | outcome [5] | outcome [17] | outcome [7] | outcome [8] | outcome [9] | outcome [10] | outcome [11] | outcome [12] | outcome [13] | outcome [18] | outcome [19]

CNC(=O)Nc1ccc(Cl)c(Cl)c1
active: Potency [4] 15.4 µM
inactive: Potency [1] | Potency [2] | Potency [16] | outcome [5] | outcome [6] | outcome [17] | outcome [7] | outcome [8] | outcome [9] | outcome [10] | outcome [12] | outcome [13] | outcome [18] | outcome [19]

CCCCc1nc(Cl)c(CO)n1Cc1ccc(-c2ccccc2-c2nn[nH]n2)cc1
inactive: Potency [1] | Potency [2] | outcome [3] | outcome [5] | outcome [17] | outcome [7] | outcome [8] | outcome [9] | outcome [10] | outcome [11] | outcome [12] | outcome [13] | outcome [18] | outcome [19] | Potency [14] | Potency [15]

CCC(C(=O)NC(=O)NC(C)=O)c1ccccc1 (configuration not stated)
inactive: Potency [1] | Potency [2] | outcome [3] | Potency [4] | outcome [5] | outcome [6] | outcome [17] | outcome [7] | outcome [9] | outcome [10] | outcome [11] | outcome [12] | outcome [13] | outcome [18] | outcome [19] | Potency [14] | Potency [15]

NS(=O)(=O)Cc1noc2ccccc12
inactive: Potency [1] | Potency [2] | Potency [16] | outcome [3] | outcome [5] | outcome [6] | outcome [7] | outcome [10] | outcome [11] | outcome [12] | outcome [13] | outcome [18] | outcome [19] | Potency [14]

Nc1ccn([C@@H]2O[C@H](CO)[C@@H](O)C2O)c(=O)n1 (some centres not stated)
inactive: Potency [1] | Potency [2] | Potency [16] | outcome [5] | outcome [6] | outcome [17] | outcome [7] | outcome [9] | outcome [10] | outcome [11] | outcome [12] | outcome [13] | outcome [18] | outcome [19] | Potency [14]

CC(=O)O[C@@]12CO[C@@H]1C[C@H](O)[C@@]1(C)C(=O)[C@H](O)C3=C(C)[C@@H](OC(=O)[C@H](O)[C@@H](NC(=O)OC(C)(C)C)c4ccccc4)C[C@@](O)([C@@H](OC(=O)c4ccccc4)[C@H]21)C3(C)C
inactive: Potency [1] | Potency [2] | outcome [3] | outcome [5] | outcome [6] | outcome [17] | outcome [7] | outcome [8] | outcome [9] | outcome [10] | outcome [11] | outcome [12] | outcome [13] | outcome [18] | outcome [19] | Potency [14]
active: Potency [15] 10.7 µM

[Ca+2]
inactive: Potency [1] | Potency [16] | outcome [3] | outcome [6] | outcome [17] | outcome [7] | outcome [9] | outcome [10] | outcome [11] | outcome [12] | outcome [13] | outcome [18] | outcome [19]

O=C1c2ccccc2C(=O)c2cc(O)ccc21
active: Potency [4] 1.94 µM
inactive: Potency [2] | Potency [16] | outcome [5] | outcome [6] | outcome [17] | outcome [7] | outcome [8] | outcome [9] | outcome [10] | outcome [11] | outcome [12] | outcome [13] | outcome [18]

CCCCCCCCCC[N+](C)(C)[O-]
inactive: Potency [1] | Potency [2] | Potency [16] | outcome [3] | outcome [5] | outcome [17] | outcome [7] | outcome [8] | outcome [9] | outcome [10] | outcome [11] | outcome [12] | outcome [13] | outcome [18] | outcome [19]

CC1=NN(c2cccc(S(=O)(=O)O)c2)C(=O)C1
inactive: Potency [1] | Potency [16] | outcome [3] | outcome [6] | outcome [17] | outcome [7] | outcome [8] | outcome [9] | outcome [10] | outcome [11] | outcome [12] | outcome [13] | outcome [18] | Potency [14] | Potency [15]

CCCOC(=O)CC
inactive: Potency [1] | Potency [2] | Potency [16] | outcome [3] | outcome [5] | outcome [6] | outcome [7] | outcome [8] | outcome [10] | outcome [11] | outcome [12] | outcome [13] | outcome [18] | outcome [19] | Potency [15]

CN1CCC(=C2c3ccccc3CCc3cccnc32)CC1
inactive: Potency [1] | Potency [16] | outcome [3] | Potency [4] | outcome [17] | outcome [7] | outcome [8] | outcome [9] | outcome [10] | outcome [11] | outcome [12] | outcome [13] | outcome [18] | outcome [19]
